An excerpt weighted towards active compounds, which were near 4.8% of everything screened.
hgDAF-12 ag = agonists of H. glycines DAF-12 nuclear receptor; HEK293 GAL4-hgDAF12 UAS-luciferase reporter, agonist luminescence; normalized to butyrate control; activation, % at 6.8 µM; actives 1.8% (n = 370,000);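 active = activation above a cutoff set at the mean of all screened compounds plus 3 SD, cut at about 10% in these data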;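 also: 0% = DMSO wells and 100% = sodium butyrate wells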
DAX1 inh-1 = inhibitors of human orphan nuclear receptor DAX1 (NR0B1). HEK293 Gal4-DAX1 luciferase reporter, luminescence. inhibition, % at 6.75 µM. actives 0.99% (n = 340,000). P51843;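 active = inhibition above the mean over all tested compounds plus 3 SD, cut at about 4.2% in these data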;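 also: 0% = DAX1-transfected cells with DMSO and 100% = empty-vector control cells with DMSO; inhibition shows as a rise in luminescence from relieved DAX1 repression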
Target sequence (P51843 207-470 limits assumed): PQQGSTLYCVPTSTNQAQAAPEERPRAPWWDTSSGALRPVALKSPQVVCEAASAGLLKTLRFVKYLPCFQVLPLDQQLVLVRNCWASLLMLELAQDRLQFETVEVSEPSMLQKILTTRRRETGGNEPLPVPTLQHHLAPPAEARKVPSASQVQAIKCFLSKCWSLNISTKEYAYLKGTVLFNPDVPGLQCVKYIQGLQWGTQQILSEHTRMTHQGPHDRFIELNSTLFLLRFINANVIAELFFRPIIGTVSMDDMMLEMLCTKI
ssDAF-12 act = S. stercoralis DAF-12 activation, primary screen; HEK293 ssDAF-12/GRIP1 lit1-tk-luc reporter, luminescence; % of 3 µM dafachronic acid response; activation, % at 6.8 µM; actives 1% (n = 370,000);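 active = activation above the mean over all tested compounds plus 3 SD, cut at about 0.9% in these data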;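 also: 0% = DMSO-only wells and 100% = 3 µM delta7-dafachronic acid wells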
hcDAF-12 act = activates DAF-12 receptor from parasite H. contortus | HEK293 hcDAF-12 lit1-tk-luc reporter, luminescence; 0% DMSO, 100% Δ7-dafachronic acid | activation, % at 6.8 µM | actives 1.4% (n = 370,000);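 active = activation above the mean of all tested compounds plus 3 SD, cut at about 5.5% in these data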;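 also: 100% = response to 3 µM Δ7-dafachronic acid high control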
DAX1 inh-2 = inhibitors of DAX1 repression of SF-1 activated StAR promoter; HEK293T StAR-luciferase reporter, SF-1/DAX-1 repression relief; inhibition, % at 6.8 µM; actives 1.1% (n = 370,000); AID 652010;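 active = inhibition above the mean over all tested compounds plus 3 SD, cut at about 3.6% in these data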;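 also: 0% = DAX-1 cells with DMSO and 100% = cells lacking DAX-1 with DMSO; higher inhibition means more luminescence from relief of DAX-1 repression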
SMARCA2 activ = SMARCA2 function activation, primary screen | MG213 cells, MMTV-luciferase reporter, dexamethasone, overnight | activation, % at 9.1 µM | actives 1% (n = 370,000) | AID 652017; in the data active = activation above about 7.8%;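 also: 0% = vehicle wells and 100% = reference activator wells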
The depositor's hits bear a star; / = no result shown.

SMILES | hgDAF-12 ag | DAX1 inh-1 | ssDAF-12 act | hcDAF-12 act | DAX1 inh-2 | SMARCA2 activ
O=C(Cc1c[nH]c2ccccc12)Nc1nc2ccccc2[nH]1 | 6 | 2 | 1.9* | 3 | 1 | 3
O=C(CCCN1C(=O)S/C(=C\c2ccccc2)C1=O)NNC(=O)c1ccccc1O | -15 | -3 | -2 | -6 | -2 | -10
CC(NC(=O)CCc1ccc(S(=O)(=O)NC2CCCCC2)cc1)c1ccccc1 (stereo not given) | -3 | 0 | -1 | -1 | 0 | 0
CCc1ccc2oc(-c3ccc(NC(C)=O)cc3)nc2c1 | 11* | 3 | 1.1* | 5.8* | 2 | -2
COc1cc(OC)cc(-c2sc3ccc(OC)cc3c2-c2ccc(OCCN3CCCCC3)cc2)c1 | / | 0 | / | / | / | /
CC1CN(CCOc2ccc(Cl)c(Cl)c2)CC(C)O1 (stereo not given) | 3 | -1 | -1 | 2 | 0 | -2
CC(C)(C)C1CCC(=NNC(=O)c2ccco2)CC1 (stereo not given) | 6 | 2 | 0 | 4 | 4.4* | 5
C/C(=N\NC(=O)c1ccco1)c1ccc(-c2ccccc2)cc1 | 13* | 2 | 0 | 2 | 1 | 2
NNC(=O)C(=O)NCCCN1CCOCC1 | -3 | 5.7* | -1 | 2 | 0 | -3
Cc1ccc(NC(=O)C2OCCc3ccccc32)cc1C (stereo not given) | 11* | 2 | -1 | 2 | 2 | -1
O=C(NCCc1ccccc1)c1noc2c1CCCCC2 | 12* | 3 | -1 | 2 | 4.3* | 5
O=[N+]([O-])c1ccc(N/N=C/c2cccnc2)cc1 | 7 | 2 | -1 | 0 | -1 | -1
CCOC(CNC(=O)c1cc2c(=O)n(CC)c3ccccc3c2s1)OCC | -1 | -1 | -2 | -2 | 0 | -1
O=C(NCCN1C(=O)S/C(=C\c2cccnc2)C1=O)C1CC(=O)N(Cc2ccco2)C1 (stereo not given) | 2 | 0 | 1.2* | 4 | 0 | 3
O=C(CC(C(=O)O)c1ccc(Cl)cc1Cl)c1ccc(Cl)cc1 (stereo not given) | 0 | 1 | -1 | 5.9* | 0 | -2
O=C(OCc1ccccc1)N1C[C@H](O)[C@H](O)C[C@@H]1c1c(Cl)cccc1Br | -2 | / | 0 | -2 | -1 | -3
CNC(=O)c1c(Cl)cnn1-c1ccc(C)cc1 | 12* | 0 | 0 | 3 | 2 | 2
Cn1cc(C=CC(=O)O)c2nccnc21 | 2 | 0 | 1.3* | 4 | 0 | 1
COc1ccccc1NC(=S)N1CCN(c2ncccn2)CC1 | -3 | 0 | -1 | -1 | 0 | 1
O=[N+]([O-])c1ccc(S(=O)(=O)NCC2COc3ccccc3O2)cc1 (stereo not given) | 0 | 1 | 0 | 3 | 1 | 0
COc1ccc(-c2cc(C)no2)cc1S(=O)(=O)NCC(C)c1ccccc1 (stereo not given) | -2 | 0 | -1 | -1 | -4 | -2
Cc1cc(Cl)ccc1OCCCC(=O)NO | 12* | 0 | -1 | -2 | -1 | -3
O=C(O)COn1c(-c2ccccc2)nc2ccc(Cl)cc21 | 6 | 0 | 1.1* | 3 | 1 | -2
Cc1cc2c(cc1C)NC(=O)CC(C(F)(F)C(F)(F)C(F)(F)F)=N2 | 2 | 4.7* | -1 | -2 | 0 | 0
CCOc1cccc(C(=O)Nc2ccc3c(c2)OCCO3)c1 | 8 | -1 | 0.9* | 6 | 3 | 0
SMILES | hgDAF-12 ag | DAX1 inh-1 | ssDAF-12 act | hcDAF-12 act | DAX1 inh-2 | SMARCA2 activ
CCOc1ccc(-c2cc(C(=O)O)c3ccccc3n2)cc1 | 11* | -1 | 0 | 5 | 3 | 6
CCCCCCCCC(c1nc2ccccc2[nH]1)N1CCN=C1c1cc2ccccc2[nH]1 (stereo not given) | 0 | / | -1 | 3 | 1 | -2
O=c1[nH]c(-c2ccc(O)cc2)nc2scc(-c3cccs3)c12 | 13* | 1 | -1 | 2 | 2 | 4
Cc1ccc(N(CC(=O)N/N=C/c2ccco2)S(=O)(=O)c2ccccc2)cc1 | 2 | 0 | -2 | 0 | 0 | -1
COc1ccc(/C=C(\C#N)C(=O)Nc2ccccn2)cc1 | 0 | -1 | -1 | 0 | 0 | 0
Cc1ccc(C)c(OCC(=O)OCc2csc(CC(=O)Nc3ccccc3C)n2)c1 | 1 | 0 | -1 | 1 | 0 | -3
CCNC(=S)N1CCn2c(nc3ccccc32)C1 | -1 | 0 | -2 | 0 | 0 | -1
COc1ccccc1-c1ccc(=O)n(CC(=O)NC2CCc3ccccc32)n1 (stereo not given) | -5 | 0 | -2 | -2 | 0 | -3
COc1cccc(/C=C2/Sc3ccc(C(=O)NCCCN4CCCC4)cc3NC2=O)c1 | 0 | 1 | -1 | -2 | 3.7* | 2
O=C(OCC(=O)N1CCC(Cc2ccccc2)CC1)c1cc(Cl)ccc1O | 2 | -1 | -1 | 0 | 3.9* | -1
Cc1ccc(NC(=O)CN(C)C(=O)CN2C(=O)NC(C)(c3ccccc3)C2=O)cc1 (stereo not given) | 0 | 0 | -1 | -2 | -1 | 0
COCC(=O)Nc1nc(-c2ccc(-c3ccccc3)cc2)cs1 | 3 | 2 | -1 | 0 | 0 | 0
C/C(=N/O)c1ccccn1 | -2 | 3 | -1 | -2 | -1 | 2
CCOc1ccc(N(Cc2ccc(C(=O)O)cc2)S(=O)(=O)c2ccc(C)cc2)cc1 | 2 | 1 | 1.5* | 2 | -1 | -2
CC(C(=O)Nc1ccc2c(c1)OCCO2)N(C)Cc1c(F)cccc1Cl (stereo not given) | -1 | 4.5* | 0 | -2 | 1 | -1
CNCc1cc(Br)c(OCC(=O)Nc2ccccc2OC)c(OC)c1 | 1 | -1 | -1 | -1 | 0 | -4
CCc1cccc2c(C(=O)CN3C(=O)NC(C)(c4cccc5ccccc45)C3=O)c[nH]c12 (stereo not given) | -4 | -1 | -1 | 2 | -1 | 5
COc1cc2c(cc1OC)C1(CCCC1)CNC2C (stereo not given) | 5 | -1 | -2 | 1 | 0 | 0
c1ccc(-n2ncc3c(NCCN4CCOCC4)ncnc32)cc1 | 6 | 3 | 0 | 3 | 1 | 5
CC[C@]12c3[nH]c4ccccc4c3CCN1C(=O)C(CC(=O)NCc1ccco1)C[C@@H]2C(=O)N1CCN(C(=O)c2ccco2)CC1 (stereo not given in full) | -2 | 5.8* | -1 | 0 | 0 | -2
COc1cc2c(cc1NC(=O)COC(=O)C(CCSC)NC(=O)c1ccccc1Cl)oc1ccccc12 (stereo not given) | -1 | -1 | 2.5* | 5 | 1 | 0
